Where “and” joins values, the source holds several entries; their conditions need not be identical. Identical values can stand only once. Results filed as inconclusive are left out. Calls of active or inactive are those of the source. Unless noted, calls follow the shape of the dose curve; as a rule, active = well fitted curve in either direction with a large enough effect (not every such curve was filed as active); inconclusive = small, poorly fitted or top-dose-only effect, or another doubt; inactive = flat fitted curve, though single readings scatter.

These results are taken from PubChem BioAssay (NCATS).

Assay [1] addresses Lysosomal acid glucosylceramidase (Homo sapiens) (UniProt P04062). The experiment in a line: Glucocerebrosidase-p2 (AID 348; in the data active = potency below about 10 µM; also: potency is read from the fitted curve at half-maximal effect). The note with it: purified GBA, blue fluorogenic substrate, 40 min. In outline: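 Normal human glucocerebrosidase (0.2 nM) with blue fluorogenic substrate (80 uM final) in citrate/phosphate pH 5.9 with 10mM sodium taurocholate, 0.01% tween-20; 40 min RT, NaOH/glycine stop; fluorescence Ex 365/Em 440; AC50 from a titration from 0.6 nM upwards.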

Assay [2] can be described thus: AP1 Signaling Pathway (AID 357).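 Also: ME-180 reporter cells stimulated with EGF at its EC50 level; % is scaled to controls: 0 for no effect and ±100 for the full control effect.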 As to conditions: ME-180 AP-1-bla reporter, EGF-induced, beta-lactamase ratio, 5 h. In outline:
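A ratiometric CCF4 readout (405 nm excitation; 460 and 530 nm emission) quantified AP-1-driven beta-lactamase in ME-180 cells after 5 h with compound and EC50 EGF; AC50 values were derived for activators and inhibitors.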

Assay [3] is described as follows: NFAT Signaling Pathway (AID 444).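 Also: carbachol stimulus at about its EC50 of 1 µM final; % is scaled to controls: 0 for no effect and ±100 for the full control effect.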 As to conditions: Jurkat NFAT-bla M1, carbachol, beta-lactamase ratio, 5 h. In outline:
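Read-out: CCF4 FRET ratio (460 nm/530 nm) after 1 h RT dye loading, used for %activity and AC50 from titration series. Cells: Jurkat NFAT-β-lactamase/M1 line, treated with compound plus 1 uM carbachol for 5 h, 37 °C.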

Assay [4] in a line: Stat Signaling Pathway (AID 446).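 Also: ME-180 cervical cancer cells given 40 pM IL-6 alongside compound; SIE-controlled beta-lactamase reporter measured as 460/530 nm FRET emission ratio; % is scaled to controls: 0 for no effect and ±100 for the full control effect.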 The note with it: ME-180 SIE beta-lactamase reporter, IL-6 stimulated, 5 h. In outline:
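Compound effects on IL-6-induced STAT reporter activity were measured in ME-180 cells. After overnight culture, cells were co-treated with 40 pM IL-6 for 5 hrs before beta-lactamase substrate loading at room temperature.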

For assay [5], the target named is Glucocorticoid receptor (Homo sapiens) (UniProt P04150). Description: GR-GFP Redistribution (AID 450;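 active = compounds whose dose series gives a full or clear partial fitted curve of increased nuclear translocation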; also: potency is read from the fitted curve at half-maximal effect). The note with it: U2OS GR-GFP nuclear translocation, laser cytometry, 2 h.
The target is the same in assay [6]. Description: GR-EFC Redistribution (AID 451; calls by dose curve; also: potency is read from the fitted curve at half-maximal effect). The note with it: CHO-K1 GR-EFC translocation, beta-gal luminescence, 2 h. In outline: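 Translocation of GR-ED fusion to nuclear EA restores b-gal, read by luminescence after 1 h room-temperature detection. Engineered CHO-K1 biosensor cells, 1,000/well, exposed 2 h at 37 C to titrations up to 46 uM final.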
The target in assay [7] is Mitogen-activated protein kinase 10 (Mus musculus) (UniProt Q61831). The experiment in a line: JNK3 AlphaScreen Assay (AID 530).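 Also: kinase came from lysate of stimulated human HepG2 cells; signal reports phosphorylation of biotinylated GST-cJun 1-79 at Ser73 with 10 µM ATP; % is scaled to controls: 0 for no effect and ±100 for the full control effect.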 The note with it: JNK3 lysate, c-Jun phosphorylation; series mostly up to 57.1 µM. The gist of the method: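 qHTS titrations with 15 min compound pre-incubation before adding ATP (10 uM final). Read-out: AlphaScreen of Ser73-phosphorylated biotin-GST-cJun using HepG2 lysate JNK3 activated by IL-1β and TNFα.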

Assay [8] addresses 3',5'-cyclic-AMP phosphodiesterase 4B (Homo sapiens) (UniProt Q07343). Description: qHTS Assay for Inhibitors of PDE-IV (AID 607; active = well fitted activation curve with a large enough effect in the main read-out, with a control signal flat, not every such curve was filed as active; also: % of control where 0% means no effect). As to conditions: HEK293 ACTOne CNG channel cells, membrane potential fluorescence; series mostly up to 22.9 µM. The gist of the method: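 ACTOne HEK293 cells carry a modified cAMP-gated CNG channel and express endogenous PDE4; plated 1000 cells/well, compounds up to 22.9 uM final. Membrane-potential dye fluorescence (ex 535/em 590) was read; parental cells received 10 uM forskolin + 100 uM RO 20-1724.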

Assay [9] deals with Cytochrome P450 3A4 (Homo sapiens) (UniProt P08684). The experiment in a line: qHTS Assay for Activators of Cytochrome P450 3A4 (AID 885; active = well fitted curve in the direction sought with a large enough effect; an effect the other way counts as inactive or inconclusive; also: nearly all actives have a fitted effect of over 65% in size). As to conditions: recombinant CYP3A4, Luciferin-PPXE luminescence, 60 min; series mostly up to 57.1 µM. The gist of the method:
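CYP3A4 activity: Luciferin-PPXE O-dealkylation, 25uM substrate, 200mM KPO4, RT throughout. Read-out is luciferase luminescence; higher values reflect activation.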

Assay [10] can be described thus: qHTS Assay for Identification of Small Molecule Agonists for Hypoxia Response Element Signaling Pathway (AID 914; active = well fitted activation curve with a large enough effect in the signal ratio, with a control signal flat, not every such curve was filed as active; the % refers to the signal ratio; also: % of control where 0% means no effect). The note with it: ME-180 (cervical carcinoma) HRE-bla reporter, beta-lactamase ratio, CoCl2, 17 h; activation: stronger effect = higher value. The gist of the method:
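Compounds in a titration series were added to ME-180 reporter cells alongside an EC50 level of CoCl2. After 17 hours, beta-lactamase activity was read as the 460nm/530nm emission ratio of CCF4, giving AC50 values.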

A short description of assay [11]: qHTS Assay for Lipid Storage Modulators (AID 1519; calls by dose curve). The note with it: Drosophila S3 cells, BODIPY lipid droplet/cell ratio, laser cytometry, cells loaded with oleic acid. The gist of the method:
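Cells seeded at 5,000 per well were treated with compounds over a concentration series and loaded with oleic acid (400 uM, as added). Lipid droplet fluorescence (488 nm excitation, 500-530 nm channel) was read by laser-scanning cytometry and normalized to 20 uM Triacsin C.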

Assay [12] deals with Cytochrome P450 1A2 (Homo sapiens) (UniProt P05177). Description: p450-cyp1a2 (AID 410; calls by dose curve;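 also: -100% = full effect of reference inhibitor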). The note with it: recombinant CYP1A2, luciferin-ME demethylation, luminescence; series mostly up to 57 µM. In outline:
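Luminescent demethylation readout: Luciferin-ME (100uM, equal to Km) turned over by 20nM CYP1A2 for 60 min at room temperature after NADPH regeneration addition, following 10 min compound preincubation. Normalization used 57 uM furafylline as full inhibition.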

Assay [13] concerns the target Guanine nucleotide-binding protein G(i) subunit alpha-1 (Homo sapiens) (UniProt P63096). Description: qHTS Assay for Inhibitors of RGS12 GoLoco Motif Activity (Green Fluorophore) (AID 879; active = well fitted curve in the direction sought with a large enough effect; an effect the other way counts as inactive or inconclusive;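 also: 0% = labeled peptide with Gαi1 and full inhibition = labeled peptide alone without protein; negative values mean loss of peptide binding seen as reduced polarization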). As to conditions: Galphai1/FITC-RGS12 GoLoco peptide, fluorescence polarization; series mostly up to 57.1 µM. In outline:
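A drop in FITC polarization marked displacement of the FITC-tagged RGS12 GoLoco peptide (10 nM) from Gαi1 (50 nM). Compounds were incubated 10 min at room temperature in Tris pH 7.5 buffer containing 150 mM NaCl, 0.1 mM GDP and 0.05% NP40; unlabeled peptide titration served as control.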

Assay [14] is described as follows: qHTS profiling for inhibitors of Plasmodium falciparum proliferation (AID 504749; active = well fitted curve in the direction sought with a large enough effect; an effect the other way counts as inactive or inconclusive;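 also: 0% = DMSO vehicle and full inhibition = artemisinin control; nearly all actives have a fitted effect of over 60% in size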). The note with it: P. falciparum in erythrocytes, SYBR Green DNA, 72 h, at 28.7 µM (top of the series). The gist of the method:
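SYBR Green fluorescence of parasite DNA, read after lysis and overnight dark incubation, measured growth over 72 h in erythrocyte culture at 0.3% parasitemia and 2.5% hematocrit. Data normalised to DMSO and 0.29 uM artemisinin, with plate-drift correction.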

Setting [15] is: at 7.69 µM (top of the series) unless noted.
[16] abbreviates: measured here: cell count channel max response.
Setting [17] is: measured here: lipid channel max response.

Lysosomal acid glucosylceramidase (Homo sapiens), sequence (P04062 whole entry, looked up): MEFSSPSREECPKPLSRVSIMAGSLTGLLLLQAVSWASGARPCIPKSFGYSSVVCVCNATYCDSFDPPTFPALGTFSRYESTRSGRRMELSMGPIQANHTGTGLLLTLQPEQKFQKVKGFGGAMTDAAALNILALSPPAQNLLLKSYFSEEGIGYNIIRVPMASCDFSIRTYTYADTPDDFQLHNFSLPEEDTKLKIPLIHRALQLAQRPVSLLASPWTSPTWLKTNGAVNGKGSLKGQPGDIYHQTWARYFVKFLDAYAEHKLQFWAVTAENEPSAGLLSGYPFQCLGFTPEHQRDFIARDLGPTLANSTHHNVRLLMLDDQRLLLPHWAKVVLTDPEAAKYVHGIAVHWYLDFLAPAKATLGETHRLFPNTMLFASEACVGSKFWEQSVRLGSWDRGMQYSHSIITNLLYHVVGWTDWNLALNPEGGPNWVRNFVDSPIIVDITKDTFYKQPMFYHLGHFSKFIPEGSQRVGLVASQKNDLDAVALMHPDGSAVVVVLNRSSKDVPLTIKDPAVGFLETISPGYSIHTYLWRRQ
3',5'-cyclic-AMP phosphodiesterase 4B (Homo sapiens), sequence (Q07343 whole entry, looked up): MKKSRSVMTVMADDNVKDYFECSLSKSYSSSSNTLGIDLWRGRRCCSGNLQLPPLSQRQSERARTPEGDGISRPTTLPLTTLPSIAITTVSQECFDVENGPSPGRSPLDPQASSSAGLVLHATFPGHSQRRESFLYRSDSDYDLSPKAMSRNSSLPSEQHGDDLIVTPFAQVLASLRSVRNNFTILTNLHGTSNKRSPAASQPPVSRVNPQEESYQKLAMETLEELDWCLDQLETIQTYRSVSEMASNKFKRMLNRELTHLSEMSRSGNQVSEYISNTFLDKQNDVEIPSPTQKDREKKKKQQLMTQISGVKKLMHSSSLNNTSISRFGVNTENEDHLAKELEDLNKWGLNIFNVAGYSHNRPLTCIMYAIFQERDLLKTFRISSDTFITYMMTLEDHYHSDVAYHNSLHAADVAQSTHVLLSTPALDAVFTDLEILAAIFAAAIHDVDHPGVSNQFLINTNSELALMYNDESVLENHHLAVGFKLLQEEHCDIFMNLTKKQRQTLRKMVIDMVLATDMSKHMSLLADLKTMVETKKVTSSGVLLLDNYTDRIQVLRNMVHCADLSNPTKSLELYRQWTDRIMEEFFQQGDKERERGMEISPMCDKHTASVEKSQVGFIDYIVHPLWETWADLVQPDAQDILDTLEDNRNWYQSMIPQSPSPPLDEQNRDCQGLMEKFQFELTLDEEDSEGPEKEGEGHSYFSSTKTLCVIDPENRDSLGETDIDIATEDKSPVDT
Cytochrome P450 3A4 (Homo sapiens), sequence (P08684 whole entry, looked up): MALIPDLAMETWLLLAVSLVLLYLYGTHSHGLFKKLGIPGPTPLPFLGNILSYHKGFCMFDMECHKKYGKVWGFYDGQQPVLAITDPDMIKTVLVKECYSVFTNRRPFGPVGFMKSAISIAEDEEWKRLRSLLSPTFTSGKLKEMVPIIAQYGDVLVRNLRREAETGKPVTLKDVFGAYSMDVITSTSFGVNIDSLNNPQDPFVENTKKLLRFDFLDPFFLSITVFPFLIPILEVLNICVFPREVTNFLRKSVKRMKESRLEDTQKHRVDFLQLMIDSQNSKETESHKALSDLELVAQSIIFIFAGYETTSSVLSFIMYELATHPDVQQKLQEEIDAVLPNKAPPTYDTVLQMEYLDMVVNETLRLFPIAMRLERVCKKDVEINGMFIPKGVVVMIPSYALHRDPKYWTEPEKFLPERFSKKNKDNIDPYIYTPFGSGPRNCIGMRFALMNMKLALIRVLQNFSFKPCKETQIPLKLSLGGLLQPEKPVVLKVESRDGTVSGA
Glucocorticoid receptor (Homo sapiens), sequence (P04150 whole entry, looked up, the tested form may be a part): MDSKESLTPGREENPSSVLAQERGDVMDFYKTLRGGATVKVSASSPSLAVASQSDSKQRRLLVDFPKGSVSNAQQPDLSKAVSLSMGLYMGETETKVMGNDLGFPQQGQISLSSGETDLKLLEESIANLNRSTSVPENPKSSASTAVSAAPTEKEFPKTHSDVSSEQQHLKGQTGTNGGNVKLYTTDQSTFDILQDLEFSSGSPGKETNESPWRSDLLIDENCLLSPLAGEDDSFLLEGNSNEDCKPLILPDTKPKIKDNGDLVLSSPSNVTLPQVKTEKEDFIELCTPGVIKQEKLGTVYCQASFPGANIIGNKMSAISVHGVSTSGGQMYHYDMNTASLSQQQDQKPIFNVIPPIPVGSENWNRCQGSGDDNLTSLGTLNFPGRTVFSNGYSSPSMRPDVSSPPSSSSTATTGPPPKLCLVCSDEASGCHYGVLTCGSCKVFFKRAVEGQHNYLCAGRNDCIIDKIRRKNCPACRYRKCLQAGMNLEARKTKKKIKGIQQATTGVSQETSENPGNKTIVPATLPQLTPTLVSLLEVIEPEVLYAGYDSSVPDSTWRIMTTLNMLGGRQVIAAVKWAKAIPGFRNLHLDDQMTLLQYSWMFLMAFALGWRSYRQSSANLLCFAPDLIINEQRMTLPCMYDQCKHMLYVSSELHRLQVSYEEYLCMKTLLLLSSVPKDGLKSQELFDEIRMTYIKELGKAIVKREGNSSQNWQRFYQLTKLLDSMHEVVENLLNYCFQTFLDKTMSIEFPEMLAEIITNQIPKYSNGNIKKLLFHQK
Cytochrome P450 1A2 (Homo sapiens), sequence (P05177 whole entry, looked up): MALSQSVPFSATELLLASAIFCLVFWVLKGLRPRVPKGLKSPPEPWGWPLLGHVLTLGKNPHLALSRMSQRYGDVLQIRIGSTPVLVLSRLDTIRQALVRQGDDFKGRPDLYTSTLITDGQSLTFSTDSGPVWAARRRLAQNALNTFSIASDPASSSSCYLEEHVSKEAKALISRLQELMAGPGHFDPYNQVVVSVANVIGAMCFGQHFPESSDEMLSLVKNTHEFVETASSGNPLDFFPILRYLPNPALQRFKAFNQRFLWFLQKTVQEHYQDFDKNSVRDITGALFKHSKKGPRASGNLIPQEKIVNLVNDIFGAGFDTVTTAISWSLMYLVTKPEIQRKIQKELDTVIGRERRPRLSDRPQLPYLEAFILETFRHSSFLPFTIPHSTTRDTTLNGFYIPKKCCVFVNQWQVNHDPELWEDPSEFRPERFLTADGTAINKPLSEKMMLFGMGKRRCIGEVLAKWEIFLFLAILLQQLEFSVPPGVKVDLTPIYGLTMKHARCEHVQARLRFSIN
Guanine nucleotide-binding protein G(i) subunit alpha-1 (Homo sapiens), sequence (P63096 whole entry, looked up): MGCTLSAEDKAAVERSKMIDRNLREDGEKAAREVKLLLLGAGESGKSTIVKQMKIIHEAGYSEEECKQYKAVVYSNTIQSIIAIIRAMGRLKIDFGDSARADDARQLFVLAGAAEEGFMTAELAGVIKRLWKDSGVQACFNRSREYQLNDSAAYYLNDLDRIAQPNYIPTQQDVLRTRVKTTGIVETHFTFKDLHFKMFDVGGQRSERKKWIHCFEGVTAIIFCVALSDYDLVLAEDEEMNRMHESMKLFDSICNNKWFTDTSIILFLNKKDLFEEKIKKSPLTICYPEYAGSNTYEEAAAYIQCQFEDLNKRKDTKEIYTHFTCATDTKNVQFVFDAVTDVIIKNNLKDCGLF

Consider `O=c1c(-c2cc(F)cc(F)c2)nc2cnc(Oc3ccccc3)nc2n1C[C@H]1CCCO1`, for which the Potency in assay [1] was > 11.4 µM (inactive); in assay [5], > 9.22 µM (inactive); in [6], > 46 µM (inactive). Moreover, the activity change, negative = inhibition in assay [2] (setting [15]) is -12.8% (inactive); in assay [3] (setting [15]), -1.84% (inactive); in assay [11] (at 57.5 µM (top of the series)), -6.47% (inactive). Further, the activity, negative = inhibition in assay [4] (setting [15]) was -1.6% (inactive). For the same compound, the Potency entry in assay [7], in [8] and in assay [9] was “inactive” in each case. Also, in assay [10], the activation was 3.51% (inactive). Also, the max response in assay [11] (setting [16]) was 13.2%; in assay [11] (setting [17]), 10.1%.
`N#CCCn1c(=O)c(CCc2ccccc2)nc2cnc(N3CCOCC3)nc21`: the Potency in [1] was > 11.4 µM (inactive); in [5] it was > 9.22 µM (inactive); in [6] it was > 46 µM (inactive). Moreover, the figures for the activity change, negative = inhibition in assay [3] (setting [15]) and in [11] (at 57.5 µM (top of the series)) were -3.78% (inactive) and 4.17% (inactive), respectively. Also, the activity, negative = inhibition in assay [4] (setting [15]) is 26.7% (inactive). The Potency result in assay [7] is “inactive”. Also, the results for the max response in assay [11] (setting [16]) and in [11] (setting [17]) were 19.8% and 22.7%, respectively.
For the compound `COc1ccc(C(=O)N2CCC3(CC2)CN(c2ccccn2)C3)cc1`, the Potency was > 11.4 µM (inactive) in assay [1] and > 46 µM (inactive) in [6]. In addition, the activity change, negative = inhibition in [2] (setting [15]) is 3.74% (inactive); in [3] (setting [15]) it was -14.4% (inactive); in assay [11] (at 57.5 µM (top of the series)), 6.8% (inactive). Further, in assay [4] (setting [15]), the activity, negative = inhibition was -24.1% (inactive). In addition, the Potency entry in assay [7] and in assay [8] was “inactive” in each case. Besides, the max response in [11] (setting [16]) was found to be 15.9%; in [11] (setting [17]), 29.6%.
`CC(=O)OCC1=C(C(=O)O)N2C(=O)[C@@H](NC(=O)CSc3ccncc3)[C@@H]2SC1`: the activity change, negative = inhibition in [2] (at 17.2 µM (top of the series)) was 9.51% (inactive); in [2] (at 38 µM (top of the series)), 11% (inactive); in assay [3] (at 17.2 µM (top of the series)), 7.12% (inactive); in assay [3] (at 38 µM (top of the series)) it was 4.33% (inactive); in assay [11] (at 25.7 µM (top of the series)), -4.27% (inactive). The Potency result in [12], in assay [7], in assay [8], in assay [13] and in assay [9] was “inactive” in each case. Moreover, the activity, negative = inhibition in [4] (at 17.2 µM (top of the series)) is 8.61% (inactive); in [4] (at 38 µM (top of the series)) it was -9.45% (inactive); in assay [14] (parasite line A), -4.5% (inactive); in [14] (parasite line B), -4.99% (inactive). Besides, the Potency in [5] is > 46 µM (inactive) and > 20.6 µM (inactive); in [6], > 46 µM (inactive) and > 20.6 µM (inactive). For the same compound, the max response in assay [11] (setting [16]) was -7.14%; in assay [11] (setting [17]), -13.2%.
